Test results from PubChem BioAssay (NCATS).
Values joined by “and” are separate entries in the source; they are usually repeats but may differ in a detail not shown here. Identical values can stand only once. Results filed as inconclusive are left out. Where a call stands in place of a potency, no number is given. Values without a mark were called inactive. Active and inactive are the calls of the source. Unless noted, calls come from the whole dose curve; as a rule, active = well fitted curve in the direction sought with a large enough effect; inconclusive = small, poorly fitted or top-dose-only effect, or another doubt; inactive = no such curve, though single readings can be large; an effect the other way counts as inactive or inconclusive.

Experiments:
[1] = target: Cellular tumor antigen p53 (Homo sapiens) (UniProt P04637); assay: Primary qHTS for small molecule compounds that upregulate eGFP-tagged delta133p53alpha (in N-terminal) cells. (AID 2060322); details: NCI-H358 eGFP-delta133p53alpha fluorescence, 24 h; activation: stronger effect = higher value; note: nearly all actives have a fitted effect of over 75% in size; note: potency is the fitted concentration of half-maximal effect; for activation: series mostly up to about 56 µM
How it was run: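 NCI-H358 cells pre-induced 24 h with 10 ng/ml doxycycline to express N-terminal eGFP-delta133p53alpha, then dosed 24 h at 37C without doxycycline; fixed, Hoechst-stained, GFP intensity by laser scanning cytometry, normalized to DMSO (0%) and 57.5 uM 5-azacytidine (100%).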

[2] = target: Cellular tumor antigen p53 (Homo sapiens) (UniProt P04637); assay: Primary qHTS for small molecule compounds that upregulate eGFP-tagged delta133p53alpha (in C-terminal) cells. (AID 2060324); note: potency is the fitted concentration of half-maximal effect
How it was run: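 NCI-H358 cells with doxycycline-inducible D133p53a-eGFP (C-terminal tag), pre-induced 24 h with 100 ng/ml doxycycline, plated 800/well in doxycycline-free medium and treated 24 h at 37 °C with compound titrations. Cells were then fixed and Hoechst-stained, and GFP intensity was read by laser scanning cytometry.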

[3] = target: Aldehyde dehydrogenase, mitochondrial (Homo sapiens) (UniProt P05091); assay: qHTS for Inhibitors of the Aldehyde Dehydrogenase Family (ALDH2) Validation screens (AID 2061302; active = well fitted inhibition curve with a large enough effect; title and protocol of this record describe different tests; note: potency is the fitted concentration of half-maximal effect)
[4] = target: Retinal dehydrogenase 2 (Homo sapiens) (UniProt O94788); assay: qHTS for Inhibitors of the Aldehyde Dehydrogenase Family (ALDH1A2) Confirmation screens (AID 2061314); note: nearly all actives have a fitted effect of over 65% in size
[5] = target: Retinaldehyde dehydrogenase 3 (Homo sapiens) (UniProt P47895); assay: qHTS for Inhibitors of the Aldehyde Dehydrogenase Family (ALDH1A3) Validation screen (AID 2061312); note: nearly all actives have a fitted effect of over 45% in size
[6] = BET inhibitor-based combinations targeting novel dependencies in MECOM-rearranged (r) AML: MV-4-11 cell line (AID 2202233); note: nearly all actives have a fitted effect of over 45% in size; note: potency is the fitted concentration of half-maximal effect
How it was run: (§1)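 Cells at 500/well were exposed for 48 hr to MIPE v5.0 drugs as 11-point dose curves. Viability was read by CellTiter-Glo luminescence and normalized to DMSO and empty-well controls. Activity was expressed as AUC and per-cell-line Z-AUC.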

[7] = BET inhibitor-based combinations targeting novel dependencies in MECOM-rearranged (r) AML: HNT-34 cell line (AID 2202234); note: nearly all actives have a fitted effect of over 35% in size; note: potency is the fitted concentration of half-maximal effect
How it was run: as §1

[8] = BET inhibitor-based combinations targeting novel dependencies in MECOM-rearranged (r) AML: UCSD-AML1 cell line (AID 2202235); note: nearly all actives have a fitted effect of over 40% in size; note: potency is the fitted concentration of half-maximal effect
How it was run: as §1

[9] = BET inhibitor-based combinations targeting novel dependencies in MECOM-rearranged (r) AML: AML-191 cell line (AID 2202236; note: nearly all actives have a fitted effect of over 35% in size; note: potency is the fitted concentration of half-maximal effect)
How it was run: (§2)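 AML cell lines seeded at 500 cells/well, treated with 11-point dose curves for 48 h. Viability by CellTiter-Glo luminescence, normalised to DMSO and empty wells; activity expressed as AUC and per-cell-line Z-transformed AUC.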

[10] = BET inhibitor-based combinations targeting novel dependencies in MECOM-rearranged (r) AML: AML-194 cell line (AID 2202237; note: nearly all actives have a fitted effect of over 40% in size; note: potency is the fitted concentration of half-maximal effect)
How it was run: as §2

[11] = BET inhibitor-based combinations targeting novel dependencies in MECOM-rearranged (r) AML: SET-2 cell line (AID 2202231); details: SET-2 AML cells viability, CellTiter-Glo luminescence, 48 h; viability: stronger effect = lower value, concentration not given here; note: nearly all actives have a fitted effect of over 35% in size; note: potency is the fitted concentration of half-maximal effect
How it was run: as §2

[12] = BET inhibitor-based combinations targeting novel dependencies in MECOM-rearranged (r) AML: OCI-AML3 cell line (AID 2202232); details: Potency: OCI-AML3 viability; note: nearly all actives have a fitted effect of over 35% in size; note: potency is the fitted concentration of half-maximal effect
How it was run: as §2

[13] = target: Retinaldehyde dehydrogenase 3 (Homo sapiens) (UniProt P47895); assay: qHTS for Inhibitors of the Aldehyde Dehydrogenase Family (ALDH1A3) Primary screen (AID 2061315)

Chain of Cellular tumor antigen p53 (Homo sapiens) (P04637 whole entry, looked up): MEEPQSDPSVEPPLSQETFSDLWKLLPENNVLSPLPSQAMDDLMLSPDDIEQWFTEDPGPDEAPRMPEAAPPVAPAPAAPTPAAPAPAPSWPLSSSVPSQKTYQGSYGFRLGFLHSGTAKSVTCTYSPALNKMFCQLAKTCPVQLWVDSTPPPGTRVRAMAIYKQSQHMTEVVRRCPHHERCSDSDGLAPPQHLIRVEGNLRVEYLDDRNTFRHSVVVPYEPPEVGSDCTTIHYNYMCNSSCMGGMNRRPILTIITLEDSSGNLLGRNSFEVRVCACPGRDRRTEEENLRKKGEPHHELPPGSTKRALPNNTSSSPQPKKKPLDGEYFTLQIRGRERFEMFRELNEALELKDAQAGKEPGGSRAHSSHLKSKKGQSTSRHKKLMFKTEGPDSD

CCN1CCc2nc(N)oc2CC1
activation [1]: -8.37% and -17.5% | Potency [2]: inactive | Potency [3]: inactive | Potency [4]: inactive

CC(=O)Oc1ccccc1C(=O)O
activation [1]: 23.2% and 81.8% and -5.87% | Potency [2]: inactive | Potency [3]: inactive | Potency [5]: inactive | Potency [6]: inactive | Potency [7]: inactive | Potency [8]: inactive | Potency [9]: inactive | Potency [10]: inactive

CC(C)(C)C(=O)Oc1ccc(S(=O)(=O)Nc2ccccc2C(=O)NCC(=O)O)cc1
activation [1]: -5.86% and -2.63% and -11.2% | Potency [2]: inactive | Potency [3]: inactive | viability [11]: 111% | Potency [6]: inactive | Potency [7]: inactive | Potency [9]: inactive | Potency [10]: inactive

C[C@@H](N)C1CCC(C(=O)Nc2ccncc2)CC1 (stereo partly specified)
activation [1]: -43.5% and -9.78% | Potency [2]: inactive | Potency [3]: inactive | viability [11]: 110% | Potency [12]: inactive | Potency [7]: inactive | Potency [8]: inactive | Potency [9]: inactive | Potency [10]: inactive

O=Nc1c(-c2c(O)[nH]c3cc(Br)ccc23)[nH]c2ccccc12
activation [1]: 17.1% and -39.3% | Potency [2]: inactive | Potency [3]: inactive | Potency [11]: 5.25 µM (active) | Potency [12]: 11.8 µM (active) | Potency [6]: 0.263 µM (active) | Potency [7]: 2.63 µM (active) | Potency [8]: 13.2 µM (active) | Potency [9]: 14.8 µM (active) | Potency [10]: 14.8 µM (active)

Cc1cccc(-c2[nH]c(C(C)(C)C)nc2-c2ccc3nccnc3c2)n1
activation [1]: -6.37% and 25.5% | Potency [2]: inactive | Potency [3]: inactive | Potency [5]: inactive | Potency [12]: inactive | Potency [8]: inactive

Nc1nc(N)c2nc(CNc3ccc(C(=O)NC(CCC(=O)O)C(=O)O)cc3)cnc2n1 (stereo unspecified)
activation [1]: 25.1% and -8.03% | Potency [2]: inactive | Potency [3]: inactive | viability [11]: 90.9% | Potency [12]: inactive | Potency [6]: inactive | Potency [7]: inactive | Potency [10]: inactive

CC[N+](CC)(CC)CCOc1cccc(OCC[N+](CC)(CC)CC)c1OCC[N+](CC)(CC)CC
activation [1]: -9.51% and 5.08% and -25.7% | Potency [2]: inactive | Potency [3]: inactive | viability [11]: 113% | Potency [12]: inactive | Potency [6]: inactive | Potency [7]: inactive | Potency [8]: inactive | Potency [10]: inactive

Oc1ccc(C2CNCCc3c2cc(O)c(O)c3Cl)cc1 (stereo unspecified)
activation [1]: -18.2% and -20.9% and -11.7% | Potency [2]: inactive | Potency [3]: inactive | viability [11]: 108% | Potency [12]: inactive | Potency [6]: inactive | Potency [7]: inactive | Potency [8]: inactive | Potency [10]: inactive

NC(=O)OCC(COC(N)=O)c1ccccc1
activation [1]: -10.4% and 18.4% and 1.5% | Potency [2]: inactive | Potency [3]: inactive | viability [11]: 119% | Potency [12]: inactive | Potency [6]: inactive | Potency [7]: inactive | Potency [9]: inactive | Potency [10]: inactive

O=C1CCC(N2C(=O)c3ccccc3C2=O)C(=O)N1 (stereo unspecified)
activation [1]: -0.565% and -9.78% and -7.37% | Potency [2]: inactive | Potency [3]: inactive | Potency [5]: inactive | Potency [12]: inactive | Potency [6]: inactive | Potency [7]: inactive | Potency [8]: inactive | Potency [9]: inactive | Potency [10]: inactive

CN1CCC(=C2c3ccccc3C=Cc3ccccc32)CC1
activation [1]: -15.3% and 19.5% and -34.1% | Potency [2]: inactive | Potency [3]: inactive | Potency [5]: inactive | Potency [8]: inactive | Potency [10]: inactive

Oc1ccc2ccccc2c1SSc1c(O)ccc2ccccc12
activation [1]: -0.0951% | Potency [2]: inactive | Potency [3]: 14.1 µM (active) | Potency [5]: inactive | Potency [12]: 6.61 µM (active) | Potency [6]: 16.6 µM (active) | Potency [7]: 18.6 µM (active) | Potency [9]: 20.9 µM (active) | Potency [10]: 20.9 µM (active)

CC[C@@]1(O)C(=O)OCc2c1cc1n(c2=O)Cc2cc3c(CN(C)C)c(O)ccc3nc2-1
Potency [1]: 24.6 µM (active) and 3.38 µM (active) | Potency [2]: 6.75 µM (active) | Potency [3]: inactive | Potency [13]: inactive | Potency [12]: 0.0186 µM (active) | Potency [7]: 0.0083 µM (active) | Potency [8]: 0.0166 µM (active) | Potency [9]: 0.0209 µM (active)

Nc1c2c(nc3ccccc13)CCCC2
activation [1]: -15.6% and 9.21% and -7.03% | Potency [2]: inactive | Potency [3]: inactive | Potency [5]: inactive | viability [11]: 102% | Potency [9]: inactive

Cn1cnc([N+](=O)[O-])c1Sc1ncnc2nc[nH]c12
activation [1]: -10% | Potency [2]: inactive | Potency [3]: inactive | Potency [5]: inactive | Potency [11]: 1.66 µM (active) | Potency [8]: inactive | Potency [10]: 0.468 µM (active)

O=C(c1ccccc1)c1ccc2n1CCC2C(=O)O (stereo unspecified)
activation [1]: -6.21% and -3.1% | Potency [2]: inactive | Potency [3]: inactive | viability [11]: 104% | Potency [12]: inactive | Potency [7]: inactive | Potency [9]: inactive | Potency [10]: inactive

O=C(c1ccc(OCCN2CCCCC2)cc1)c1c(-c2ccc(O)cc2)sc2cc(O)ccc12
activation [1]: 20.9% and -56% | Potency [2]: inactive | Potency [3]: inactive | Potency [5]: inactive | Potency [12]: 11.8 µM (active) | Potency [6]: 18.6 µM (active) | Potency [8]: inactive | Potency [10]: 20.9 µM (active)

C[C@]12CC[C@@H]3c4ccc(O)cc4CC[C@H]3[C@@H]1CC[C@@H]2O
activation [1]: 63.8% | Potency [2]: inactive | Potency [3]: inactive | Potency [5]: inactive | Potency [7]: 20.9 µM (active) | Potency [8]: 14.8 µM (active) | Potency [9]: 16.6 µM (active) | Potency [10]: 23.5 µM (active)
